Records with an inconclusive call do not appear. Entries that show only a call come without a potency. The source made the active and inactive calls. Calls come from the whole dose curve; as a rule, active = well fitted cell-killing curve with a large enough effect; inconclusive = small, poorly fitted or top-dose-only effect, or effect the other way; inactive = no such curve, though single readings can be large or run the other way.

The nature of the assay: qHTS assay to identify small molecule inhibitors of chordoma cells - UCH-1 (AID 1259355). Note: nearly all actives have a fitted effect of over 55% in size. Conditions: UCH-1 chordoma viability, CellTiter-Glo, 48 h, combination, with auranofin plus four topoisomerase inhibitors; series mostly up to 46.1 µM. The method, boiled down: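 Luminescent ATP read-out (CellTiter-Glo, 30min at room temperature) measured viability of UCH-1 cells exposed for 48hr to test drugs at 15 concentrations, co-dosed with a five-agent combination of auranofin, camptothecin, doxorubicin, rubitecan and topotecan.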
(In qHTS, concentration-response curves come from the screen itself.)
On to `CC(=O)c1ccc2c(c1)N(CCCN1CCC(CCO)CC1)c1ccccc1S2`, for which the Potency entry is “inactive”. Consider `CC(=O)O[C@H]1C[C@@H]2CC[C@@H]3[C@H](CC[C@@]4(C)[C@H]3C[C@H]([N+]3(C)CCCCC3)[C@@H]4OC(C)=O)[C@@]2(C)C[C@@H]1[N+]1(C)CCCCC1`, for which the Potency result was “inactive”. Consider `C[C@]12CC[C@@H]3c4ccc(O)cc4CC[C@H]3[C@@H]1CC[C@@H]2O`, for which the Potency entry is “inactive”. For the compound `CCCCOc1ccc(C(=O)CCN2CCCCC2)cc1`, the Potency result is “inactive”. For `COc1ccc(/C=C/C(=O)c2ccc(OC)cc2OC)cc1`, the Potency entry is “inactive”.

As to `O=C(CCCN1CCC(O)(c2ccc(Br)cc2)CC1)c1ccc(F)cc1`, the Potency result is “inactive”. As for `CCCCCCCCCCOCC(O)CN` (stereo not given), the Potency entry was “inactive”. As to `C1CCc2nnnn2CC1`, the Potency result was “inactive”.

As to `CCCCc1nc(Cl)c(CO)n1Cc1ccc(-c2ccccc2-c2nn[nH]n2)cc1`, the Potency entry is “inactive”. With `CCN(CC)CCOc1ccc(C(O)(Cc2ccc(Cl)cc2)c2ccc(C)cc2)cc1` (stereo not given) the entry was “inactive”; with `CCN(CCCc1ccccc1)CCCc1ccccc1`, “inactive”. In the case of `CCC(NC(C)C)C(O)c1ccc(O)c(O)c1` (stereo not given), the Potency result is “inactive”.

Turning to `CCCCC1=NC2(CCCC2)C(=O)N1Cc1ccc(-c2ccccc2-c2nn[nH]n2)cc1`, the Potency entry is “inactive”.

Take `CCOC(=O)c1cccc(N)c1`: the Potency result was “inactive”. Then `CO/N=C1\CN(c2nc3c(cc2F)c(=O)c(C(=O)O)cn3C2CC2)CC1CN` (stereo not given), with “inactive”; and `CCCCCCCCCCCCCCCC[N+](C)(C)CC`, with “inactive”. Consider `CCOC(=O)COc1ccc2c(C)c(CCN(CC)CC)c(=O)oc2c1Cl`, for which the Potency result was “inactive”. Then `Nc1ccc(C(=O)O)cc1`, with “inactive”; and `N[C@H](CO)C(=O)O`, with “inactive”.

With `COc1cc(C(=S)N2CCOCC2)cc(OC)c1OC`, the Potency entry was “inactive”.

For the origin of these results see PubChem BioAssay (NCATS).
